From PubChem
UHRF1 MBD2 ctr: UHRF1 methylated DNA binding inhibitors, primary screen, counter-screen for MBD2 inhibitor project, biochemical, TR-FRET, human UHRF1, single concentration; AID 687016, 2013; 370,000 compounds, 0.75% hits; E3 ubiquitin-protein ligase UHRF1 (Homo sapiens), Q96T88; inhibition, % at 4.4 µM; UHRF1 binding to methylated oligo; in the data active = inhibition above about 21%;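 note: UHRF1 SRA domain binding a hemimethylated CpG hairpin DNA probe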
MBD2 DNA inh: inhibitors of MBD2 binding to methylated DNA, primary screen, biochemical, TR-FRET, DNA-binding domain, human; AID 686964, 2013; 370,000 compounds, 0.31% hits; inhibition, % at 4.4 µM; MBD2 binding to methylated oligonucleotide; Methyl-CpG-binding domain protein 2 (Homo sapiens), Q9UBB5; in the data active = inhibition above about 13%
LEDGF integ inh: blockers of LEDGF/p75-dependent integrase strand transfer – biochemical, TR-FRET, high throughput, primary screen; TR-FRET IN-LEDGF/p75 DNA integration, Eu/Cy5; inhibition, % at 3.7 µM; 370,000 compounds, 0.64% hits;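 active = inhibition above the screen-wide mean plus 3 SD, cut at about 13% in these data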;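 note: signal is the Cy5 over europium emission ratio at 671 and 618 nm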
DNMT1 inh: human DNMT1 methyltransferase inhibitors, primary screen, biochemical, molecular beacon, fluorescence, HinP1I cleavage, uHTS; inhibition (reported as % activation of signal), % at 10 µM; 360,000 compounds, 0.83% hits; in the data active = inhibition above about 50%
Target sequence (P26358 504-1616 limits assumed): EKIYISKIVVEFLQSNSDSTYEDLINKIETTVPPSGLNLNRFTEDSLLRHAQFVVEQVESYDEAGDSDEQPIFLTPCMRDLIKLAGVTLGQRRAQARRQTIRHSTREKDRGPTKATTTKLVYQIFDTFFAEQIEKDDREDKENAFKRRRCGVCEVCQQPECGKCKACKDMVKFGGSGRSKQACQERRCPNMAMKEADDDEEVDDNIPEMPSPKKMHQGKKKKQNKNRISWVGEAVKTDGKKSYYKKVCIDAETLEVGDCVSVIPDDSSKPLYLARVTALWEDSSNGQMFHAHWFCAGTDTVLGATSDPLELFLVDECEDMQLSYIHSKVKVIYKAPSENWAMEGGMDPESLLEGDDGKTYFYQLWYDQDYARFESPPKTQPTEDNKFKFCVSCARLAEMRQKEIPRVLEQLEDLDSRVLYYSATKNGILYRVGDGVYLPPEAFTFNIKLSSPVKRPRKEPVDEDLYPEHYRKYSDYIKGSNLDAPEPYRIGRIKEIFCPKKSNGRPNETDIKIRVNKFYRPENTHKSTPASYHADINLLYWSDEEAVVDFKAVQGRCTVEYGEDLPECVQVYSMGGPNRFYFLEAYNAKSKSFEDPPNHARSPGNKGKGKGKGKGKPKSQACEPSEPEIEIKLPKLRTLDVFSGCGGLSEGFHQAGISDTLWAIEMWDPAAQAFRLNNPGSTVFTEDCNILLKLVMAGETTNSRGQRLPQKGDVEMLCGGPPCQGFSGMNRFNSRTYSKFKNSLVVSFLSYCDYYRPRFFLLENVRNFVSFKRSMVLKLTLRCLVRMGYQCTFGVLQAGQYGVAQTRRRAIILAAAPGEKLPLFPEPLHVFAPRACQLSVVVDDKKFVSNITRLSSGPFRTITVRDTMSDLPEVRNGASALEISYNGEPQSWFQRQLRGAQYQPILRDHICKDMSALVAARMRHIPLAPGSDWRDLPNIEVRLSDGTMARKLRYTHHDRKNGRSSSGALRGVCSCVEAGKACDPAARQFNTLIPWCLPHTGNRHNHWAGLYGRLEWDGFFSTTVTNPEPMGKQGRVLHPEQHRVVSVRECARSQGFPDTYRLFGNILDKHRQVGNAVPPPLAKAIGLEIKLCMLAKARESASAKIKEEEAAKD
rCAG RNA binder: binders of r(CAG) RNA repeats, primary screen, biochemical, fluorescence. r(CAG) RNA repeat, TO-PRO-1 dye displacement fluorescence. inhibition, % at 3 µM. 370,000 compounds, 1.3% hits. AID 651821, 2012;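 active = inhibition above the plate cutoff, the mean of all test compounds on that plate plus 3 SD, cut at about 35% in these data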;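 note: higher means more dye released from RNA so lower well fluorescence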
PG9 binder: binders of HIV-1 gp120 antibody PG9, primary screen, biochemical, TR-FRET; HIV-1 gp120 / PG9 antibody interaction; TR-FRET gp120-PG9 antibody binding; inhibition, % at 6.7 µM; 360,000 compounds, 0.43% hits; AID 624416, 2012; in the data active = inhibition above about 8.5%
Hits are given with their value; – = inactive; · = no result given. In the library only some 3.5% were active in any assay of this set; here they are far more common.

SMILES	UHRF1 MBD2 ctr	MBD2 DNA inh	LEDGF integ inh	DNMT1 inh	rCAG RNA binder	PG9 binder
COc1cc(NC(=O)c2cc3ccccc3cc2O)c(OC)cc1Cl	–	–	–	–	47	–
CCN(CC)c1ccc(NC(=O)CSc2ccsc2[N+](=O)[O-])c(C)c1	–	–	–	53	–	–
CC1=NN(C(C#N)c2ccccc2O)C(C)(C)C1 (stereo not given)	30.2	–	–	–	–	–
COc1ccc(OC)c(CN2C(=O)CCCC2(C)c2nnnn2C2CCCC2)c1 (stereo not given)	–	–	–	·	–	·
CCCOC(=O)Cn1cnc2scc(-c3ccc(C)cc3)c2c1=O	–	–	–	–	–	–
Cc1cccc(/C=N\N=C\c2cccc(C)c2)c1	–	–	–	–	–	–
CCC(=O)N(CCC(Cc1ccccc1)c1ccc2c(c1)OCO2)Cc1ccccc1F (stereo not given)	25.1	–	–	–	–	–
CCOc1cc(/C=N/NC(=O)c2ccc(-c3csc(Nc4ccc(C)cc4)n3)cc2)ccc1OCC(=O)O	–	–	–	78	–	–
N=C1/C(=C/c2ccc(-c3cccc(C(=O)O)c3)o2)C(=O)N=C2SC(CC(=O)N3CCOCC3)=NN12	–	–	–	56	–	–
COc1ccc(N=Cc2ccccc2O)cc1	–	–	–	–	–	–
O=S1(=O)c2c(cccc2N2CCSCC2)Oc2ccccc2CN1Cc1cn(Cc2cccc(C(F)(F)F)c2)nn1	–	–	–	·	–	·
Cc1cccc(CSC(Nc2ccc(F)cc2)=C(C#N)C#N)c1	–	–	–	–	40	–
NC(=O)C1CCN(C(=O)COc2cccc3ccccc23)CC1	40	–	–	–	–	–
O=C(CSc1nnc(SCc2cccc3ccccc23)s1)Nc1ccccc1-c1ccccc1	–	–	–	·	–	·
CC1(Cc2cc(Cl)ccc2C(F)(F)F)C(=O)Nc2c(Cl)cccc21 (stereo not given)	–	–	–	–	–	–
Cc1ccc(S(=O)(=O)N2CCCCC2)cc1NCC(=O)Nc1ccc(Br)cc1F	–	–	–	–	–	–
COc1ccc2c(CC(=O)OCC(=O)Nc3sc4c(c3C#N)CCC(C)C4)coc2c1 (stereo not given)	41	–	–	–	–	–
CC(Sc1ccccc1)C(=O)Nc1cccc(N(C)S(C)(=O)=O)c1 (stereo not given)	23	–	–	–	–	–
CC(=O)Nc1ccc(NC(=O)C(C)Oc2ccc(Cl)cc2Cl)cc1 (stereo not given)	–	–	–	–	–	–
NC(=S)n1[nH]c(-c2ccc([N+](=O)[O-])cc2)c(N=Nc2ccc(Cl)cc2)c1=O	·	·	·	107	·	·
CCOc1ccccc1/C=C(\C(=O)O)c1ccc(S(=O)(=O)N2CCCCC2)s1	–	–	–	–	45	–
CN(C(=O)c1cccc(NC(=O)Cc2ccc(NC(=O)C3CCN(C(=O)C4CCC4)CC3)cc2)c1)C1CCCCC1	–	–	–	–	–	–
CCOc1ccc(Cl)cc1CNc1nnnn1CC	–	–	–	–	–	–
O=C(N=C1SC2CS(=O)(=O)CC2N1c1ccc(F)c(Cl)c1)C1CCCO1 (stereo not given)	–	–	–	–	–	–
O=C(CCCN1C(=O)/C(=C\c2ccccc2)SC1=S)Nc1cccc(C(=O)O)c1	–	–	–	–	66	–
CC(=O)c1sc(NS(=O)(=O)c2ccc(C)cc2)nc1C	–	–	–	–	–	–
O=C(Nc1ccc(F)c(Cl)c1)c1ccccc1NC(=O)C1CCCCC1C(=O)O (stereo not given)	–	–	–	–	–	–
CCN1C(=O)[C@@H]2[C@@H]3CN(S(=O)(=O)c4ccc(C)cc4)[C@@H](c4ccccc4)[C@@H]3C(=O)C[C@@H]2C1=O	–	–	–	–	–	–
CSC1=NSC2=NC(=O)/C(=C\c3coc4ccccc4c3=O)C(=N)N12	–	–	–	–	–	–
Cc1ccc(C(=O)CSC2=C(C#N)C(c3ccco3)CC(=O)N2)c(C)c1 (stereo not given)	–	–	–	64.3	–	–
